The values that follow come from PubChem BioAssay AID2013 (Sanford-Burnham Center for Chemical Genomics, 2009).

“And” between values parts separate entries of the source, which are not always exact repeats. Equal values may be shown once. About 370 (0.13%) of roughly 290,000 compounds were called active. The sample holds actives, similar compounds and a random draw of the others, so the mix is not that of the screen.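 The calls were made as follows: active = spots per cell inhibited over 60%, with over 100 cells counted and total cytoplasm intensity under 500,000; inconclusive = wells with under 100 cells, flagged as likely toxic; inactive = the rest.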 Potency and affinity values are given separately.

For this test, the target named is G-protein coupled receptor 55 (Homo sapiens) (UniProt Q9Y2T6). In words: GPR55 antagonists blocking LPI-driven arrestin recruitment, primary screen, imaging, U2OS, beta-arrestin-GFP, LPI agonist (AID 2013).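 Also: U2OS cells stably carrying GPR55 and arrestin-GFP stimulated by 5 µM LPI near EC80; imaged beta-arrestin-GFP aggregate spots per cell after agonist stimulation; plate controls were LPI-stimulated DMSO wells for no effect and DMSO wells without LPI for full effect.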 The conditions noted are these: U2OS GPR55 beta-arrestin-GFP translocation imaging, LPI antagonism; at 10 µM; active compounds read high.
G-protein coupled receptor 55 (Homo sapiens), sequence (Q9Y2T6 whole entry, looked up): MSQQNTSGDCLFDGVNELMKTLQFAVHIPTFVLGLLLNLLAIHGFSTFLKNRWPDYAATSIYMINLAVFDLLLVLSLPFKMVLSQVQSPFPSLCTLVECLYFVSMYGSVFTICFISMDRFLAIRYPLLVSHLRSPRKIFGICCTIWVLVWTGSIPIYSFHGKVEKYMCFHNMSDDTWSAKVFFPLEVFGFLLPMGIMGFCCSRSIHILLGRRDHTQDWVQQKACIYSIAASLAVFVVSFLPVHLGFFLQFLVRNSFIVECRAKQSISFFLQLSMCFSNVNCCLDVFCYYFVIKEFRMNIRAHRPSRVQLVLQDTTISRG
Turning to `Cc1cc(=O)c(C(=O)O)nn1-c1ccccc1C(F)(F)F`, the inhibition is -0.4% (inactive). To `C/C(=C\c1ccccc1)C(=O)NCCCn1ccnc1` belongs 9.4% (inactive); to `O=C(c1ccccc1)N(Cc1ccccc1)Cc1ccccc1`, 11.6% (inactive); to `Cc1nc2ccc(S(=O)(=O)NC(C(=O)Nc3nccs3)C(C)C)cc2s1` (stereo unspecified), 17.8% (inactive). As to `N=c1c2c3c(sc2ncn1CCN1CCOCC1)CCCC3`, the inhibition is 18.2% (inactive).

Regarding `CCC(NS(=O)(=O)c1ccc2c(c1)NC(=O)C(C)C(=O)N2)c1cccs1` (stereo unspecified), the inhibition is 1% (inactive). As to `CNC(=S)NN(c1ccccc1)c1ccccc1`, the inhibition was 5.4% (inactive). To `Cc1csc(NC(=O)c2cccc(S(=O)(=O)N3CCN(C)CC3)c2)n1` belongs 5% (inactive); to `N#C/C(=C/c1ccc(N2CCOCC2)o1)C(=O)Nc1ccccc1`, 0.6% (inactive). To `CCC(=O)NC(Nc1sc2c(c1C(=O)OC)CCC2)C(Cl)(Cl)Cl` (stereo unspecified) belongs -15.1% (inactive); to `CC(=O)NC(=S)Nc1cccc2ccc(C)nc12`, -6.6% (inactive).

Take `CC(c1ccc(F)cc1)n1cc(C(=O)NCc2ccccn2)nn1` (stereo unspecified): the inhibition is -1.6% (inactive).

Consider `OCCNc1ncnc2c1c(-c1ccccc1)c(-c1ccccc1)n2Cc1ccco1`, for which the inhibition is -0.4% (inactive). To `Cn1c(-c2sccc2OCc2ccccc2)n[nH]c1=S` belongs 6.8% (inactive); to `Cc1[nH]c2ccccc2c1[C@H]1[C@@H](CC#N)C1(C)C`, 30.6% (inactive). In the case of `COc1ccc(NS(=O)(=O)c2ccc(OC)c(N(C)S(=O)(=O)c3ccc(Cl)cc3)c2)cc1`, the inhibition is 1.4% (inactive). Regarding `CCN(CC)CCNC(=S)N1CCn2c(nc3ccccc32)C1`, the inhibition is 3.9% (inactive). Regarding `COC(=O)c1ccccc1SCc1csc(C)n1`, the inhibition is 5.7% (inactive). To `CCc1nc(N2CCN(C(=O)c3ccco3)CC2)c2c3c(sc2n1)CCCC3` belongs 7.3% (inactive); to `O=C(NCCNC(=O)c1cc(Cl)ccc1Cl)c1ccccn1`, 3.4% (inactive); to `COc1ccc2[nH]c3c(=O)n(/N=C/c4ccc(OC)c(CN5CCCC5)c4)c(C)nc3c2c1`, 11.7% (inactive). As to `Cc1ccc(-c2nc(NCc3ccco3)c3ccccc3n2)cc1`, the inhibition is 7.7% (inactive). Regarding `Cc1ccc(C(=O)NC2CCN(CC(=O)Nc3c(C)cc(C)cc3C)CC2)cc1`, the inhibition was 3.2% (inactive). Regarding `COc1cc(NS(=O)(=O)c2ccc(Nc3nc(-c4ccccn4)cs3)cc2)nc(OC)n1`, the inhibition is 2.2% (inactive). To `O=C(CSC1=NCCS1)Nc1cccc(F)c1` belongs -2.2% (inactive).

Turning to `COc1ccc(CCNC(=O)[C@H](C)NC(=O)[C@@H]2CSC3c4ccccc4C(=O)N32)cc1` (stereo partly specified), the inhibition is 9.5% (inactive). As to `CC(/C=C/c1ccccc1)=N/NC(=O)C(O)c1ccccc1` (stereo unspecified), the inhibition is 0.5% (inactive). For the compound `Clc1cccc(-c2cc3nc4c(c(N5CCN(c6cnccn6)CC5)n3n2)CCCC4)c1`, the inhibition was -5.5% (inactive).

For `CC(=O)Nc1ccc(C2(c3ccc(NC(C)=O)cc3)C(=O)Nc3ccccc32)cc1`, the inhibition was 10.2% (inactive).

Regarding `O=C(NCc1ccccn1)c1ccc(CNS(=O)(=O)c2cccc(C(F)(F)F)c2)cc1`, the inhibition is 3.1% (inactive). In the case of `O=C(CN(C(=O)CCC(=O)Nc1nccs1)c1ccc(F)cc1)NCC1CCCO1` (stereo unspecified), the inhibition is 15% (inactive). On to `COc1cccc(NCc2cc3c(C(C)(C)C)nn(-c4ccccc4)c3[nH]c2=O)c1`, for which the inhibition is 22.7% (inactive).

Consider `CCCCn1c(N)c(N(CC(C)C)C(=O)C2CCN(C(=O)c3ccc(F)cc3)CC2)c(=O)[nH]c1=O`, for which the inhibition is -8.6% (inactive). With `COc1ccc(-c2n[nH]c(C)c2-c2ccc(Cl)cc2)c(O)c1`, the inhibition was 12.3% (inactive). To `CCN(CC1COc2ccccc2O1)C(=S)Nc1ccc(F)cc1` (stereo unspecified) belongs 8.3% (inactive).

As to `O=C(COc1ccc(Cl)cc1Cl)Nc1ccc(S(=O)(=O)NC2=NCCCCC2)cc1`, the inhibition was 3.6% (inactive). To `CCOC(=O)C(C)(C)N(Cc1ccc(Cl)cc1)S(=O)(=O)c1ccc(Cl)c([N+](=O)[O-])c1` belongs 44.2% (inactive); to `Cc1[nH]nc2c1/C(=N/O)CC(c1ccccc1)C2` (stereo unspecified), -5.5% (inactive). Take `COc1cc(C(=O)NNC(=O)NC2CCCCC2)cc(OC)c1OC`: the inhibition was 8.5% (inactive). To `CC(=O)NC1=NC(=O)/C(=C/c2cn(C(C)=O)nc2-c2ccccc2)S1` belongs 100% (active); to `CCN(CC)CCN(C(=O)c1ccc2c(c1)OCCO2)c1nc2cc(C)cc(C)c2s1`, 9.6% (inactive); to `CCOc1ccc2oc(C(=O)NCC(C)(C)CN(C)C)c(C)c2c1`, 13% (inactive). As to `COC(=O)CCC(=O)OC1(C)C(=O)C=C2C=C(C3CC3)N(C3CC3)C=C2C1=O` (stereo unspecified), the inhibition was 5.7% (inactive). For `CC1(C)CC(=O)C=C(NCC2CCCO2)C1` (stereo unspecified), the inhibition was 3.1% (inactive). Regarding `CCSc1ccc(-c2nn(-c3ccccc3)cc2/C=C(/C#N)C(=O)NC)cc1`, the inhibition was 0.7% (inactive). To `COc1ccc(C)cc1NS(=O)(=O)c1cn(C)nc1C` belongs 3.9% (inactive); to `CC(=O)c1c(C)nc2ccccn12`, 5.4% (inactive). Regarding `Cc1ccccc1Nc1nc(NCc2ccco2)c2ccccc2n1`, the inhibition was 54.3% (inactive). Consider `O=C(CSc1ccc(F)cc1)NC12CC3CC(CC(C3)C1)C2`, for which the inhibition is -6% (inactive). With `CCCCC(O)(CCCC)C(=O)NN(C(=O)c1cccnc1Cl)c1ccccc1`, the inhibition was 6.1% (inactive).

In the case of `CCOC(=O)c1cnc(SC)nc1Oc1cccc(NC(=O)c2cccc(Cl)c2Cl)c1`, the inhibition was 9.1% (inactive).

As to `O=Cc1cn(CC(=O)N2CCOCC2)c2ccccc12`, the inhibition was 6.5% (inactive). In the case of `O=C1NC2(CCCCCC2)N=C1c1ccc(Br)cc1`, the inhibition was 2.5% (inactive). With `COc1ccc(-n2cnnc2SCC(=O)Nc2ccc(C(N)=O)cc2)cc1`, the inhibition is -2.8% (inactive). Consider `O=C1NC(=O)N(Cc2ccccc2F)C1=O`, for which the inhibition was -13.9% (inactive).

Consider `O=C1NCCN(Cc2ccoc2)C1CC(=O)N(CCO)Cc1ccccc1` (stereo unspecified), for which the inhibition was 1.1% (inactive). Consider `O=C(c1ccc(O)cc1)c1ccc(C(=O)c2ccc(O)cc2)cc1`, for which the inhibition is 9.7% (inactive) and -6% (inactive). Regarding `COc1ccc(C(=O)OCC(=O)NC2CCCC2)c(OC)c1OC`, the inhibition is 3.7% (inactive). For `FC(F)(F)COc1ccc(-n2ccnc2)nn1`, the inhibition is -3.5% (inactive).

On to `c1ccc2c(c1)OCC(c1csc3ncnc(N4CCOCC4)c13)O2` (stereo unspecified), for which the inhibition is 18.5% (inactive). As for `COc1c(F)c(F)c(C(=O)Nc2ccc(NC(=O)c3ccco3)cc2)c(F)c1F`, the inhibition was 9.4% (inactive). Turning to `N=C1S/C(=C\c2cccc3ccccc23)C(=O)N1c1ccc(F)cc1`, the inhibition was -1.5% (inactive).

For `CCOC(=O)c1c(NC(=O)c2cccnc2)sc(C)c1C`, the inhibition is -12.1% (inactive).

For `N#C/C(=C/c1cn[nH]c1-c1ccc(Br)cc1)C(=O)O`, the inhibition is 3% (inactive). On to `COc1ccc(C(=O)NC(Oc2ccccc2)C(Cl)(Cl)Cl)cc1` (stereo unspecified), for which the inhibition was -6.6% (inactive). As to `COc1cc(CNCCO)cc(Cl)c1OCc1ccccc1Cl`, the inhibition was 14.7% (inactive). As to `Cc1c(CCOC(=O)c2ccccc2)sc[n+]1CC(=O)c1ccc(Br)cc1`, the inhibition is -14% (inactive). For `CCOC(=O)c1cc2c(=O)n3cccc(C)c3nc2n(Cc2ccccc2Cl)c1=N`, the inhibition is 85.6% (active). As for `O=C(CSc1ccccc1C(=O)N1CCCCC1)NCC1CCCCC1`, the inhibition was 15.6% (inactive). As to `C1CN(c2nc(N3CCOCC3)nc(N3CCOCC3)n2)CCO1`, the inhibition was 8.7% (inactive). To `CC(=O)N1CCOc2ccc(S(=O)(=O)Nc3ccc(Cl)cn3)cc21` belongs -3.3% (inactive); to `CC1CC(Nc2ccccc2)c2ccccc2N1C(=O)c1ccco1` (stereo unspecified), 6.5% (inactive); to `CCOC(=O)c1c(CSC(=N)N)n(-c2ccc(Br)cc2)c2cc(Br)c(OC(C)=O)cc12`, 89.3% (active).

Consider `COC(=O)C1=CC(C(=O)c2cccs2)=NN(c2ccc(OC)cc2)C1C(=O)OC` (stereo unspecified), for which the inhibition was 7.5% (inactive). Regarding `Brc1ccc(-c2nnc(Cc3ccccc3)o2)cc1`, the inhibition is -5.2% (inactive). To `Cc1sc2nc(CC(=O)NN)[nH]c(=O)c2c1C` belongs 6.8% (inactive); to `Cc1c(-n2c(SC(C)C(=O)NC(N)=O)nc3ccccc3c2=O)c(=O)n(-c2ccccc2)n1C` (stereo unspecified), -4.9% (inactive). As for `CCCNC(=O)NC(=O)CSc1nncs1`, the inhibition was 1.8% (inactive). Consider `Cc1onc(-c2ccccc2)c1C(=O)N1CCCN2C(=O)c3ccccc3C21` (stereo unspecified), for which the inhibition is -4.5% (inactive).

Turning to `Cc1ccc(C)c(NC(=S)N2CCC(NC(=O)c3ccccc3)CC2)c1`, the inhibition was 2.1% (inactive). To `Cc1cc(C(F)(F)F)nc(-n2cc(-c3ccccc3)nn2)n1` belongs 7.4% (inactive); to `CC(=O)N(C1=C(O)c2ccccc2C(=O)C1=O)C1CCCCC1`, -3.7% (inactive). On to `[N-]=[N+]=N[C@@H](CCN1CC[C@H](NC(=O)OCc2ccccc2)CCC1=O)c1ccccc1`, for which the inhibition is 6.9% (inactive). As for `N=c1n(CC(=O)c2ccc([N+](=O)[O-])cc2)c2ccccc2n1Cc1ccc(Cl)cc1`, the inhibition was 65.4% (active). `CN1C(=O)/C(=C\c2ccccc2OCc2ccccc2)SC1=S`: the inhibition is -1.8% (inactive).

As to `CN1CCN(C(=O)c2cnn(-c3ccccc3)c2NC(=O)c2ccccc2Br)CC1`, the inhibition is 2.7% (inactive). To `CCOC(=O)/C(=C\c1ccccc1)C(=O)c1cc(C(C)=O)c(Nc2ccccc2)s1` belongs -0.8% (inactive); to `COc1ccc(/C(C)=N\Nc2nc(-c3ccccc3)cc(=O)[nH]2)cc1`, 12.1% (inactive); to `O=C(O)c1cc(-c2ccc(/C=C3/SC(=S)N(Cc4ccccc4)C3=O)o2)ccc1Cl`, 61.2% (active).

With `O=C(N1CCN(c2ccc(F)cc2)CC1)C12CC3CC(CC(C3)C1)C2`, the inhibition was 1.6% (inactive). For the compound `CC(=O)N1c2ccccc2CCc2ccc(N)cc21`, the inhibition is 8% (inactive).
